From PubChem BioAssay AID449762 (Southern Research Specialized Biocontainment Screening …, 2010)
Out of some 330,000 compounds screened, about 1,900 (0.58%) were called active. Roughly 4% stayed inconclusive and do not appear here. Not all results are given here. Potency and affinity values are given separately. Unmarked numbers belong to inactive results. No stated cut-off is given here; in the data, inconclusive means inhibition above about 70% without an active follow-up result; inactive means below that.

Test: M. tuberculosis growth inhibition, HTS (AID 449762);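 further: bacterial growth assessed after seven days of incubation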
Conditions: M. tuberculosis H37Rv growth inhibition, 7H9 media; at 25 µM; stronger effect = higher value

| SMILES | inhibition |
| --- | --- |
| NNC(=O)c1cc(-c2cccs2)nc2ccccc12 | 9.4% |
| Cc1cc(NC(=O)c2cc(-c3cccs3)nc3ccccc23)no1 | -0.3% |
| CC(C)N(C1=N/C(=C\c2ccco2)C(=O)N1c1ccccc1)C(C)C | -0.07% |
| Cc1noc(C(F)(F)F)c1C(=O)NNC(=O)c1cccc(C(F)(F)F)c1 | 3.93% |
| CCOC(=O)C1C(=O)NC(SCC(=O)Nc2nccs2)=C(C#N)C1c1ccccc1OCC (stereo not drawn) | 55.1% |
| CC1CCCCN1CCNC(=O)C1CCCN(S(=O)(=O)c2cccc3nsnc23)C1 (stereo not drawn) | 3.33% |
| CN(C)c1nc(NCc2ccccc2)nc(N/N=C/c2ccc(Cl)cc2Cl)n1 | 9.37% |
| CN(C)c1nc(NCc2ccccc2)nc(N/N=C/c2ccc(Br)cc2)n1 | 3.27% |
| COc1ccc(N2CC(C(=O)O)CC2=O)cc1 (stereo not drawn) | -12.1% |
| CCC(=NCc1ccccc1)c1c(C(F)(F)F)[nH]n(-c2nc3ccccc3s2)c1=O | -0.69% |
| COc1ccc(CN=C(C)c2c(C(F)(F)F)[nH]n(-c3nc4ccccc4s3)c2=O)cc1 | -13.3% |
| COc1ccccc1NC(=O)CSc1nn2c(=O)c(C)nnc2s1 | -20.7% |
| Cc1cc(C)nc(SCCCNCc2c(F)cccc2Cl)n1 | 0.32% |
| Cc1ccc(-n2c(C)nc3ccsc3c2=O)cc1 | 9.48% |
| Cc1ccc(-n2c(Cl)c(Cl)[nH]c(=O)c2=O)cc1 | -6.67% |
| Cc1noc(C)c1COc1ccccc1C(=O)N1CCN(S(=O)(=O)c2ccccc2C(F)(F)F)CC1 | -1.24% |
| COC(=O)c1cccc(NC(=O)Cc2ccccc2[N+](=O)[O-])c1C | 2.19% |
| OC(Cn1cncn1)c1ccc(Cl)cc1 (stereo not drawn) | -4.52% |
| O=C(NCc1ccccc1)NC12CC3CC(CC(C3)C1)C2 | -2.17% |
| Cc1ccc(CNC(=O)NC23CC4CC(CC(C4)C2)C3)cc1 | 7.32% |
| Cc1noc(C)c1COc1ccc(C(=O)OCC(N)=O)cc1 | 12.9% |
| Cc1noc(C)c1COc1ccc(C(=O)OCC(=O)NC2CCCCC2C)cc1 (stereo not drawn) | 48.8% |
| Cc1ccc(N2CC(C(=O)NC3=NCCS3)CC2=O)cc1 (stereo not drawn) | 4.82% |
| CCc1ccc2oc(-c3ccc(OC)cc3)cc(=Nc3cccc(C(=O)O)c3)c2c1 | 39.4% |
| COc1ccc(-c2cc(=Nc3c(C)n(C)n(-c4ccccc4)c3=O)c3ccccc3o2)cc1 | 35.5% |

| SMILES | inhibition |
| --- | --- |
| CNC(=O)c1cnn(-c2nc(-c3ccc(OC)cc3)cs2)c1C(F)(F)F | 9.09% |
| CCN1CCc2c(OCC(=O)Nc3ccccc3)cccc2C1=O | -8.51% |
| COc1cccc(-c2cc(C(F)(F)F)nc(N3CCC(C)CC3)n2)c1 | 2.81% |
| O=C(COC(=O)C1=COCCO1)Nc1ccccc1 | 65.9% |
| O=C(COC(=O)C1=COCCO1)NCc1ccc(F)cc1 | 5.31% |
| COc1ccc(CNC(=O)COC(=O)C2=COCCO2)cc1 | 12.1% |
| CC(=O)c1cccc(NC(=O)COC(=O)C2=COCCO2)c1 | -0.86% |
| CCCCN1C(=N)N([C@@H](C)CN2CCC[C@H]2CN2C(N)=NC[C@@H]2Cc2ccccc2)C[C@H]1Cc1ccccc1 | 67.2% |
| CCCCN1C(=N)N([C@@H](CCC)CN2CCC[C@H]2CN2C(N)=NC[C@@H]2Cc2ccccc2)C[C@H]1[C@H](C)CC | 4.76% |
| Cc1nc2ccc(NC(=O)N3CCN(c4ccccn4)CC3)cc2s1 | -4.34% |
| O=C(O)c1ccc(N=NN2CCCC2)cc1 | -3.03% |
| CNC(=O)c1cc2c(s1)CCCCCC2 | -5.87% |
| CC1CCc2sc(C(=O)NC3CCCCC3)cc2C1 (stereo not drawn) | -9.17% |
| Nc1cccc(-c2ccc(CO)o2)c1 | 10.1% |
| NC(=O)C1CCN(CC(=O)N2N=CCC2c2ccccc2)CC1 (stereo not drawn) | -1.72% |
| CCC(=O)N1CCc2cc(S(=O)(=O)N3CCCC3)ccc21 | -9.42% |
| Cc1occc1C(=O)NN=C1C2CC3CC(C2)CC1C3 | -8.34% |
| COc1cc2[nH]c3c(N4CCC(C(N)=O)CC4)ncnc3c2cc1OC | 6.79% |
| COc1ccc(N2CCN(c3ncnc4c3[nH]c3ccccc34)CC2)cc1 | -0.78% |
| COc1cc2[nH]c3c(N4CCN(c5ccc(Cl)cc5)CC4)ncnc3c2cc1OC | -5.15% |
| Cc1ccc2[nH]c3c(N4CCOCC4)ncnc3c2c1 | -3.57% |
| COc1ccc2[nH]c3c(N4CC(C)OC(C)C4)ncnc3c2c1 (stereo not drawn) | -0.53% |
| Cc1ccc2c(c1)[nH]c1c(N3CCN(Cc4ccccc4)CC3)ncnc12 | 3.28% |
| O=C(COC(=O)c1ccccc1NS(=O)(=O)c1cccs1)NC1CCCCC1 | 4.13% |
| CCCCOc1ccc(C(=O)NCC(=O)NC2CCC(C)CC2)cc1 (stereo not drawn) | 9.03% |

| SMILES | inhibition |
| --- | --- |
| Cc1c(NC(=O)Nc2ccc(C(C)(C)C)cc2)c(=O)n(-c2ccccc2)n1C | 1.52% |
| Cc1cc(NC(=O)C(C)C)ncc1NC(=O)c1ccco1 | 4% |
| Cn1c(SCc2ccccn2)nnc1-c1cnccn1 | -3.38% |
| O=S(=O)(Nc1ccccc1N1CCOCC1)c1c(F)cc(F)cc1Br | -10.8% |
| CCN(C[C@H]1N[C@@](CC)(C(=O)OC)[C@H]2C(=O)N(Cc3ccccc3)C(=O)[C@@H]12)C(=O)Nc1ccc(C(F)(F)F)cc1 | -6.29% |
| CCN(C[C@H]1N[C@@](Cc2ccccc2)(C(=O)OC)[C@H]2C(=O)N(Cc3ccccc3)C(=O)[C@@H]12)C(=O)Nc1ccc(F)cc1 | 3.17% |
| COc1ccc(CNC(=O)/C=C/c2ccc(OCCCF)cc2)cc1 | 0.02% |
| O=C(/C=C/c1ccc(OCCCF)cc1)Nc1ccnc(-c2cccnc2)n1 | -3.34% |
| CC(C)(C)NC(=O)C(=O)NNC(=O)c1ccco1 | -5.31% |
| Cc1ccccc1N(CC(=O)NCc1ccncc1)S(C)(=O)=O | 1.64% |
| CSc1ccc(C(=O)C2CCCN(C(=O)c3ccc4c(c3)OCO4)C2)cc1 (stereo not drawn) | 1.02% |
| CSc1ccc(C(=O)C2CCCN(C(=O)c3nonc3C)C2)cc1 (stereo not drawn) | 12.6% |
| Cc1ccc(Cn2c([N+](=O)[O-])cnc2C)cc1 | 2.64% |
| Cc1ccc(S(=O)(=O)N(C)CC(=O)Nc2ccc3c(c2)OCO3)cc1 | -3.43% |
| Cc1ccc(C(=O)OCN2C(=O)c3ccccc3C2=O)c(O)c1 | 2.23% |
| CNC(=O)C12CC3CC(C1)CC(c1ccc(C)cc1)(C3)C2 | 5.19% |
| COc1ccccc1NC(=O)C12CC3CC(C1)CC(c1ccc(C)cc1)(C3)C2 | -6.68% |
| COCC1CCN(Cc2nc(Cc3ccccc3Cl)no2)CC1 | 4.51% |
| COC(=O)Cn1c(=NC(=O)C(C)(C)C)sc2c(C)cc(C)cc21 | -0.87% |
| CC(C)C[C@]1(c2ccccc2)ON(c2ccccc2C(F)(F)F)C1=O | -1.86% |
| CC[C@]1(c2ccccc2C)ON(c2ccccc2C(F)(F)F)C1=O | 0.115% |
| CN1CCN(CCCNC(=O)CCCOc2cc(=O)n(C)c3ccccc23)CC1 | -3.75% |
| CCCCCCCN1C(N(C)C)=NC[C@@H]1Cc1ccccc1 | 1.63% |
| Cc1cccc(-n2ccc(=O)c(C(=O)Nc3ccc(S(=O)(=O)Nc4nccc(C)n4)cc3)n2)c1 | 6.8% |
| CCOC(=O)c1cccc(NS(=O)(=O)c2c(C)[nH]c(C)c2C(=O)N2CCCC2)c1 | 12.7% |

| SMILES | inhibition |
| --- | --- |
| COC(=O)/C(C#N)=C/c1ccc(-c2ccc(S(N)(=O)=O)cc2)o1 | -0.94% |
| Cc1cc(NC(=O)/C(C#N)=C/c2ccc(-c3ccc(SC(F)F)cc3)o2)n(-c2ccccc2)n1 | 4.12% |
| C=CCn1c(O)c(C(C)=Nc2cccc(C(=O)O)c2)c(=O)[nH]c1=O | -1.56% |
| Cc1cc(C(=O)NNC(=O)c2sccc2C)c(C)o1 | -4.39% |
| CCN1CCN(C(c2cccs2)C(C)NS(=O)(=O)c2ccc(Br)cc2)CC1 (stereo not drawn) | -2.6% |
| O=C(Nc1nccs1)c1ccc(S(=O)(=O)N2CCCCC2)cc1 | -7.33% |
| CSCCC(NC(=O)COc1ccccc1)C(=O)NCCOc1ccc(C)cc1 (stereo not drawn) | 1.39% |
| COc1ccc(OC)c(S(=O)(=O)Nc2cc3c4c(c2)CCC(=O)N4CCC3)c1 | -8.72% |
| CC(=O)c1c(C(C)=O)c(C)n(-c2cccc([N+](=O)[O-])c2)c1C | 4.11% |
| Cc1cc(C(=O)CCl)c(C)n1-c1c(C)n(C)n(-c2ccccc2)c1=O | 64.9% |
| N#CCCCCn1c(-c2cncs2)nc2ccccc21 | -10.4% |
| Oc1ccc(C=NCCc2ccccc2)cc1 | 0.33% |
| CCSc1nc2ccccc2n1Cc1cccc([N+](=O)[O-])c1 | -1.33% |
| CCCCOc1ccc(C(=O)Oc2cccnc2)cc1 | 50% |
| Cc1ccc(OC(=O)c2ccc(C)c(C)c2)cn1 | 38.4% |
| CO/N=C/C(C#N)=C/c1ccc(OC)c(OC)c1 | 2.72% |
| CCCCn1c2ccccc2c2cc(CC(N)=O)ccc21 | 2.07% |
| O=C(CNC(=O)c1ccco1)NCC(=O)OCc1ccc(C(=O)Oc2ccc(Cl)cc2)cc1 | -2.15% |
| COc1ccc(NC(=O)CCC(=O)OCc2ccc(C(=O)Oc3ccc(Cl)cc3)cc2)cc1 | -10.2% |
| COc1ccc(C(=O)NCC(=O)NCC(=O)OCc2ccc(Cl)cc2)cc1 | 8.99% |
| O=C(CCC(=O)OCc1ccc(Br)cc1)Nc1ccccc1 | -10.8% |
| COc1ccc(CCNC(=O)c2ccc(Cl)cc2)cc1 | 15.5% |
| O=C(CNC(=O)c1ccco1)OCc1ccc(C(=O)c2ccccc2)cc1 | 14.1% |
